Source: article PMC7862700, “An all-to-all approach to the identification of sequence-specific readers for epigenetic DNA modifications on cytosine”

Experiments:
Assay in all cases: DAPPL (digital affinity profiling via proximity ligation, sequencing); 10 mM Tris-HCl pH 7.5, 50 mM NaCl, 1 mM DTT, 4% glycerol, room temperature, 30 min; GST-TFs on glutathione beads, 16-mer random dsDNA library, 0.1% formaldehyde crosslink after washing; high values mean tight binding
[1] = molecular target: ETV5 (Homo sapiens, UniProt P41161 1-510); conditions: protein: recombinant; tags: N-terminal GST; dsDNA, one strand shown
Sequence of ETV5 (P41161 whole entry, the tested form may be a part): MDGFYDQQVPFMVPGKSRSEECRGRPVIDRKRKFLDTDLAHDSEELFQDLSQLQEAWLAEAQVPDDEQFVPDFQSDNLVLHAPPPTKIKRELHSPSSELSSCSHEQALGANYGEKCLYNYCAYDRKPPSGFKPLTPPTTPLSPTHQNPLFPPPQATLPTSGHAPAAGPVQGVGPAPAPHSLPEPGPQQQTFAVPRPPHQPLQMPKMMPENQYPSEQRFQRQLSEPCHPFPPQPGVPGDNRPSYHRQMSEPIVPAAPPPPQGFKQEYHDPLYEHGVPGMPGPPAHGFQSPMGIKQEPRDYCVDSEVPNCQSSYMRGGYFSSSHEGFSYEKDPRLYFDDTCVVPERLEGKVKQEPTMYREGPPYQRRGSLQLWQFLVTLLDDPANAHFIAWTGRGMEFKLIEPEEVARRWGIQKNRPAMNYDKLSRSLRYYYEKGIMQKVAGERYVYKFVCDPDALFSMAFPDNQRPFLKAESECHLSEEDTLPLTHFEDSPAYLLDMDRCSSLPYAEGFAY
Summary of the method: (§1)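 A tag-only sample was pooled with DNA-barcoded human transcription factors that had been expressed in yeast as GST fusions and captured on glutathione beads. The pools were incubated for 30 min at room temperature with 200 nmole of a random double-stranded 16-mer DNA library in Tris/NaCl/DTT/glycerol buffer, then washed, crosslinked with 0.1% formaldehyde, proximity-ligated (BsaI/T4 ligase, 1 h, 37 °C), PCR-amplified and sequenced on an Illumina NextSeq500. Binding signal is each hexamer's read frequency for a factor divided by its frequency for the tag-only sample.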

[2] = molecular target: HSF1 (Homo sapiens, UniProt Q00613 1-529); conditions: protein: recombinant; tags: N-terminal GST; chain copies: 3; dsDNA, one strand shown
Sequence of HSF1 (Q00613 whole entry): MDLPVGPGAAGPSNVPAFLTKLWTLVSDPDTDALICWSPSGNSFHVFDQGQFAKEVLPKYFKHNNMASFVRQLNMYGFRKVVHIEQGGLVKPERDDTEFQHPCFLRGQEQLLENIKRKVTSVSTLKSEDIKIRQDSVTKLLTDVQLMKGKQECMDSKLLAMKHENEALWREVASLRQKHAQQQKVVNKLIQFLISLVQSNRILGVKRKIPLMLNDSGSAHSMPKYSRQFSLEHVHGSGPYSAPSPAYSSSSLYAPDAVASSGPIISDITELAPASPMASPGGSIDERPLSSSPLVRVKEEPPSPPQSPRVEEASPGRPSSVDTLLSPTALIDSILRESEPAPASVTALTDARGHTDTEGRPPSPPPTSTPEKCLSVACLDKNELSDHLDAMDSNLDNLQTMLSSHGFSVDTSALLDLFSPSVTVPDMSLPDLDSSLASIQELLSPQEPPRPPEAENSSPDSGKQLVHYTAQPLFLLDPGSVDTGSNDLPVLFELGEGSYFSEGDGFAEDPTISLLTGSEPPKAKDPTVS
Summary of the method: as §1

[3] = molecular target: T1, SPIC (Homo sapiens, UniProt Q8N5J4 1-248); conditions: protein: recombinant; tags: N-terminal GST; dsDNA, one strand shown
T1 sequence: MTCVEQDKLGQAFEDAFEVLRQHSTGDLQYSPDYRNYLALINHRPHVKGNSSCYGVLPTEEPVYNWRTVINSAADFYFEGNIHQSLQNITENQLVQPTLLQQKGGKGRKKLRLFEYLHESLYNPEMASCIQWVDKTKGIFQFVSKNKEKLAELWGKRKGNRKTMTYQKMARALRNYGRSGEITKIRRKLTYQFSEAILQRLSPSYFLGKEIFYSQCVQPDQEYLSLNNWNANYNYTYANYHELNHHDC
Summary of the method: as §1

[4] = molecular target: ELF4 (Homo sapiens, UniProt Q99607 1-663); conditions: protein: recombinant; tags: N-terminal GST; dsDNA, one strand shown
Sequence of ELF4 (Q99607 whole entry): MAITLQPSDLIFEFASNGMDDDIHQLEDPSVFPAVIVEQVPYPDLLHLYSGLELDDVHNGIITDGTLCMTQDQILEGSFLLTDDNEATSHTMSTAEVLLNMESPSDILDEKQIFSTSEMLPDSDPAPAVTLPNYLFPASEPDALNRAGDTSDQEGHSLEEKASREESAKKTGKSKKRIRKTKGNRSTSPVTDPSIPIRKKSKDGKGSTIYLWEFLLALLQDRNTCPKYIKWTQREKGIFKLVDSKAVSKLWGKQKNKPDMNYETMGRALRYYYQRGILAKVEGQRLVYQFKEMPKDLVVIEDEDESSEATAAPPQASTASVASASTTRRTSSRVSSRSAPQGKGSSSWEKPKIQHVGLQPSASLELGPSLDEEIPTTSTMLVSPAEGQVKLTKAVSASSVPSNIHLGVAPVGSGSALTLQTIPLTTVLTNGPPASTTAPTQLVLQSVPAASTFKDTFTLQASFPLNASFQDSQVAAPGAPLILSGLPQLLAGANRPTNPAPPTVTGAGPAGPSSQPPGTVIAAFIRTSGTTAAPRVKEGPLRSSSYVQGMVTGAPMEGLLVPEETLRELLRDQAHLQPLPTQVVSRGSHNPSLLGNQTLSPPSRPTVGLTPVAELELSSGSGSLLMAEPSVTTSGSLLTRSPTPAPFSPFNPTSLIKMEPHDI
Summary of the method: as §1

[5] = molecular target: T2, ELK4 (Homo sapiens, UniProt P28324-2 1-405); conditions: protein: recombinant; tags: N-terminal GST; dsDNA, one strand shown
T2 sequence: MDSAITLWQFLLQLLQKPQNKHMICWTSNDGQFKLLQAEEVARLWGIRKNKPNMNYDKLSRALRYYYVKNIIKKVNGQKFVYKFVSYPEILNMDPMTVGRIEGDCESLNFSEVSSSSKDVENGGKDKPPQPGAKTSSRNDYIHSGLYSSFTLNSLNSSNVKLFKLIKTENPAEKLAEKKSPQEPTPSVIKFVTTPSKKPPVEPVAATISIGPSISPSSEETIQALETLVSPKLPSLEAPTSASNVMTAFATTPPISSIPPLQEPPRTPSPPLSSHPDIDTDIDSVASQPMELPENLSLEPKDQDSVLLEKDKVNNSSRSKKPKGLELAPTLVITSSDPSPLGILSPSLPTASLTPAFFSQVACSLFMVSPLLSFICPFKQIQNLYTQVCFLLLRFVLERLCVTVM
Summary of the method: as §1

[6] = molecular target: T3, ETV2 (Homo sapiens, UniProt O00321 1-342); conditions: protein: recombinant; tags: N-terminal GST; dsDNA, one strand shown
T3 sequence: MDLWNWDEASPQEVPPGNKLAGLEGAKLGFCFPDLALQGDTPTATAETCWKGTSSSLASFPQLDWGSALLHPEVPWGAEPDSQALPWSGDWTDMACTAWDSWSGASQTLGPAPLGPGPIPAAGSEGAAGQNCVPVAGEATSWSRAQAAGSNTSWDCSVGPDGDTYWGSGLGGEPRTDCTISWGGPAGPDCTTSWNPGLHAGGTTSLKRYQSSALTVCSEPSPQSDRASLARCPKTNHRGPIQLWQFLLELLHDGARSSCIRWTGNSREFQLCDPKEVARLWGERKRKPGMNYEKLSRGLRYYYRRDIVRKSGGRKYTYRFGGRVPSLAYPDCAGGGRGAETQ
Summary of the method: as §1

[7] = molecular target: T4, ELF3 (Homo sapiens, UniProt P78545 1-371); conditions: protein: recombinant; tags: N-terminal GST; dsDNA, one strand shown
T4 sequence: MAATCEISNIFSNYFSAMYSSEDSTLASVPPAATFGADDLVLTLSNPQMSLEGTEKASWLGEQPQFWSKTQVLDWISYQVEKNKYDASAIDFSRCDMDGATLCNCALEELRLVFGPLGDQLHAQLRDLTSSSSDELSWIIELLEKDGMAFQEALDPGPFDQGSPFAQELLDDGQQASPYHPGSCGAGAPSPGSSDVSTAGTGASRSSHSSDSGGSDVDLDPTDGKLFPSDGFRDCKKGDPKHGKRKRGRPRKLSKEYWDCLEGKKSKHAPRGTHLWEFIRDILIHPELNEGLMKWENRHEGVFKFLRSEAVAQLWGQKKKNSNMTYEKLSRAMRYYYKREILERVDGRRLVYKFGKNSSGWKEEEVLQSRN
Summary of the method: as §1

[8] = molecular target: CRX (Homo sapiens, UniProt O43186 1-299); conditions: protein: recombinant; tags: N-terminal GST; dsDNA, one strand shown
Sequence of CRX (O43186 whole entry): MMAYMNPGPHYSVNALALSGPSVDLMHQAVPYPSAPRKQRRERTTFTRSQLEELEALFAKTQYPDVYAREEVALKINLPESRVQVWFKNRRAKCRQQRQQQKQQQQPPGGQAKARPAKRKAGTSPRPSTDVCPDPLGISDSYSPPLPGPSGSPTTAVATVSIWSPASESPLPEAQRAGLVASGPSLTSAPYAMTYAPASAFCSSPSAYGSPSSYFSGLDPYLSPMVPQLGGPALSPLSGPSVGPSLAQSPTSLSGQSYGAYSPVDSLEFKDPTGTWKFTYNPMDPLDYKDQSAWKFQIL
Summary of the method: as §1

[9] = molecular target: ETV1 (Homo sapiens, UniProt P50549 1-477); conditions: protein: recombinant; tags: N-terminal GST; dsDNA, one strand shown
Sequence of ETV1 (P50549 whole entry): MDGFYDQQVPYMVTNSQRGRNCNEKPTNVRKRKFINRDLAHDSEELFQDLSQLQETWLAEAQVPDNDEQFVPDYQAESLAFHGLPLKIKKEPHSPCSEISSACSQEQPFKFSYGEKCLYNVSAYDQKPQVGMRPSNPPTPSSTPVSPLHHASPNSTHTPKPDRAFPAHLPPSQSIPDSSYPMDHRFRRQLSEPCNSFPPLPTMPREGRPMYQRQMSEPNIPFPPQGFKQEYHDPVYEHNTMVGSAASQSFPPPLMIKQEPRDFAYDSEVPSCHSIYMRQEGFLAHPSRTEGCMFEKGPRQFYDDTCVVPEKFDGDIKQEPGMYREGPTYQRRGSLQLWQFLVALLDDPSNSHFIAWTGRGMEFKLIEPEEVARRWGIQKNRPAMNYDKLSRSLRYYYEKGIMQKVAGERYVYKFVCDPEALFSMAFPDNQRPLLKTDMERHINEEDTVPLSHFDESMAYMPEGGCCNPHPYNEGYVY
Summary of the method: as §1

[10] = molecular target: T5, FEV (Homo sapiens, UniProt Q99581 1-238); conditions: protein: recombinant; tags: N-terminal GST; dsDNA, one strand shown
T5 sequence: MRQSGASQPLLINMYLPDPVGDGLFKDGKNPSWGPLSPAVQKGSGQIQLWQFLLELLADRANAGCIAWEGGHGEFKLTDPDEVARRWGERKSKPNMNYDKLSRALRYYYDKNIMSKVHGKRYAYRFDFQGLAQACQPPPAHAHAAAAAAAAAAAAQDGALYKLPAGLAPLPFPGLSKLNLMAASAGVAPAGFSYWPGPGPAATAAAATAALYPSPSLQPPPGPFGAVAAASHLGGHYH
Summary of the method: as §1

| Sequence | binding signal [1] | binding signal [2] | binding signal [3] | binding signal [4] | binding signal [5] | binding signal [6] | binding signal [7] | binding signal [8] | binding signal [9] | binding signal [10] |
| --- | --- | --- | --- | --- | --- | --- | --- | --- | --- | --- |
| AAAGGT | 1.05 fold enrichment (6-mer frequency, TF over GST control) | 1.02 fold enrichment (6-mer frequency, TF over GST control) | 1.09 fold enrichment (6-mer frequency, TF over GST control) | 1.02 fold enrichment (6-mer frequency, TF over GST control) | 1.05 fold enrichment (6-mer frequency, TF over GST control) | 1.06 fold enrichment (6-mer frequency, TF over GST control) | 1.17 fold enrichment (6-mer frequency, TF over GST control) | – | – | – |
| TGTGGA | 1.04 fold enrichment (6-mer frequency, TF over GST control) | 1.13 fold enrichment (6-mer frequency, TF over GST control) | 1.11 fold enrichment (6-mer frequency, TF over GST control) | 1.06 fold enrichment (6-mer frequency, TF over GST control) | 1.15 fold enrichment (6-mer frequency, TF over GST control) | 1.13 fold enrichment (6-mer frequency, TF over GST control) | 1 fold enrichment (6-mer frequency, TF over GST control) | 1.06 fold enrichment (6-mer frequency, TF over GST control) | 1.03 fold enrichment (6-mer frequency, TF over GST control) | – |
| GAAGCT | 1.62 fold enrichment (6-mer frequency, TF over GST control) | 1.74 fold enrichment (6-mer frequency, TF over GST control) | 1.44 fold enrichment (6-mer frequency, TF over GST control) | 1.49 fold enrichment (6-mer frequency, TF over GST control) | 1.69 fold enrichment (6-mer frequency, TF over GST control) | 1.56 fold enrichment (6-mer frequency, TF over GST control) | 1.47 fold enrichment (6-mer frequency, TF over GST control) | 1.47 fold enrichment (6-mer frequency, TF over GST control) | 1.57 fold enrichment (6-mer frequency, TF over GST control) | 1.48 fold enrichment (6-mer frequency, TF over GST control) |
| TAAGGT | 1.12 fold enrichment (6-mer frequency, TF over GST control) | 1.1 fold enrichment (6-mer frequency, TF over GST control) | 1.11 fold enrichment (6-mer frequency, TF over GST control) | 1.19 fold enrichment (6-mer frequency, TF over GST control) | 1.06 fold enrichment (6-mer frequency, TF over GST control) | 1.08 fold enrichment (6-mer frequency, TF over GST control) | 1.08 fold enrichment (6-mer frequency, TF over GST control) | 1.38 fold enrichment (6-mer frequency, TF over GST control) | 1.1 fold enrichment (6-mer frequency, TF over GST control) | – |
